Reference: the supplement of paper PMC10849652
The full data set covers some 7,900 targets. This sample favours those with a hit. About 0.6% of all pairs of compound and target were hits. A number with no mark means an inactive call.

Tests used:
Experiment in all cases: log2 fold change, soluble protein after heating vs DMSO (PISA); higher = thermal stabilisation; K562 cells, 10 uM, 30 min; active = over 0.2 and 3.5 SD of the protein, either way, in both replicates (recomputed)
[1] = compound: C#Cc1cccc(Nc2ncnc3cc(OCCOC)c(OCCOC)cc23)c1 [erlotinib]
In short: (§1)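 Values are thermal stability changes relative to control samples and are taken from duplicates. They are stated as log2 fold changes. Before quantification by TMTpro 16plex LC-MS/MS with equalised channel sums, K562 cells at 2×10^6 cells/mL were treated with 10 μM compound for 30 min, heated in aliquots for 3 min across 48°C-58°C, pooled, extracted in PBS with 0.5% NP-40 at 4°C, and centrifuged at 21,000xg for 90 min to give the soluble supernatant.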

[2] = compound: C/C(=N\NC(=O)C1=CC(=CC=C1)S(=O)(=O)N2CCOCC2)/C3=C(C=CC(=C3)Cl)O
In short: as §1

[3] = compound: C1=CC(=C(C=C1Cl)C2=NC3=NC=CN=C3C(=N2)NC4=CC=NC=C4)F
In short: as §1

[4] = compound: C1=CC(=CC=C1C2=NC3=C(N2)C=C(C=C3)C(=O)N)OC4=CC=C(C=C4)Cl
In short: as §1

[5] = compound: C1=CC2=C(C=CC(=C2)/C=C\3/C(=O)NC(=NCC4=CC=CS4)S3)N=C1
In short: as §1

[6] = compound: C1=CC2=NC=CN=C2C=C1/C=C/3\C(=O)NC(=O)S3
In short: as §1

[7] = compound: C1=CC=C(C=C1)C2=NC(=C(N2)C3=CC=NC=C3)C4=CC(=C(C=C4)Cl)O
In short: as §1

[8] = compound: C1=CC=C2C(=C1)C3=NNC4=CC=CC(=C43)C2=O
In short: as §1

[9] = compound: C1CCN(C1)C(=O)NC2=CC=CC(=C2)NC3=NC=C(C(=N3)NCCC4=CN=CN4)Br
In short: as §1

[10] = compound: C1CN(CCC1(CC2=CC=C(C=C2)Cl)N)C3=NC=NC4=C3C=CN4
In short: as §1

UniProt Q15061, sequence (Q15061 whole entry, looked up): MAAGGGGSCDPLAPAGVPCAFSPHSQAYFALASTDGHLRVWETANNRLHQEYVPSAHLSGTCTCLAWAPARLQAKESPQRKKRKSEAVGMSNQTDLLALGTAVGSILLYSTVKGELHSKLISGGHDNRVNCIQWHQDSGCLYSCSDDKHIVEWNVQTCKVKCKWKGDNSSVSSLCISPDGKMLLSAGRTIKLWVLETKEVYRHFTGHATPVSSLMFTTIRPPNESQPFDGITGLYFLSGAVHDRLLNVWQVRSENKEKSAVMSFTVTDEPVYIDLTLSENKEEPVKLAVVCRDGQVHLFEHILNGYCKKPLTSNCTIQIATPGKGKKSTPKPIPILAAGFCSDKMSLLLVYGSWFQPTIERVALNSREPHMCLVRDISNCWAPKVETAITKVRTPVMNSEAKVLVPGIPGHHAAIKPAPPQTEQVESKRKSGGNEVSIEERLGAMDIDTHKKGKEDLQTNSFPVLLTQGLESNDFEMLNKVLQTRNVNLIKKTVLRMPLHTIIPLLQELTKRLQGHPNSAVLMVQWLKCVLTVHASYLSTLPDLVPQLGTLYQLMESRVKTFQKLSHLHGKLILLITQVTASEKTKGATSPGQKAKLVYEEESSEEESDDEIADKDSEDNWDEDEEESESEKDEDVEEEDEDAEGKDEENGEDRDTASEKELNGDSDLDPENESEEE
UniProt Q7Z5K2, sequence (Q7Z5K2 whole entry, looked up): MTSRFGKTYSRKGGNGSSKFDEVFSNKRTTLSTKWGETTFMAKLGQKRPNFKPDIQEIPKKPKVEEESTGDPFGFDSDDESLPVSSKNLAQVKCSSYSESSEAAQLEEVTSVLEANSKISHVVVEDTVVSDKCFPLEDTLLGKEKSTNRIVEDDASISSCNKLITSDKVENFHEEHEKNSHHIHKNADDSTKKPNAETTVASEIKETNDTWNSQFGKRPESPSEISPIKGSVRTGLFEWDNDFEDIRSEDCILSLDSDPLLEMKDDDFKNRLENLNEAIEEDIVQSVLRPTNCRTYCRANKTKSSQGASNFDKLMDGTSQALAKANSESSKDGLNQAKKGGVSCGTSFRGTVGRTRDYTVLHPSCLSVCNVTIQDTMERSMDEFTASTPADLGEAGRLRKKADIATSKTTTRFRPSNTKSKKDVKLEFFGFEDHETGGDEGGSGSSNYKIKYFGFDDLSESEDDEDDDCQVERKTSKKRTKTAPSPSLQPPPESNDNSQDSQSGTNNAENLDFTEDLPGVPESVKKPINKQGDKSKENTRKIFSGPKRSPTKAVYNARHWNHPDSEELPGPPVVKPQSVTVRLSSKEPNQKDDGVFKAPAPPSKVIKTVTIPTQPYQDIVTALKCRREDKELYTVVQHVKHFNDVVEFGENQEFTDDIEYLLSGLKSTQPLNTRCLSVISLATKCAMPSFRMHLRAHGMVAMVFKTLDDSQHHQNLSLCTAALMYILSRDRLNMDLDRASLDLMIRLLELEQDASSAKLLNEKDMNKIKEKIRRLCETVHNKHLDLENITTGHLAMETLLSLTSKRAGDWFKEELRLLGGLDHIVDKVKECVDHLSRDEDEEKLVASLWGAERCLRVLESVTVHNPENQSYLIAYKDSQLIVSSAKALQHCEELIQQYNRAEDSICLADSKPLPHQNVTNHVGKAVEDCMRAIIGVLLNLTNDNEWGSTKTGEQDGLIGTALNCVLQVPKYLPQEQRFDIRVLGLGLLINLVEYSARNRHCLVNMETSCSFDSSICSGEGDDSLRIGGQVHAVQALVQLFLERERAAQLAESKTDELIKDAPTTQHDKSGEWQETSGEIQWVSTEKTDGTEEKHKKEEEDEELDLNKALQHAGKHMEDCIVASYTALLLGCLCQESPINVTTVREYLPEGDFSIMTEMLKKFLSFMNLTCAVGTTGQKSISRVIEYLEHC
UniProt Q9BV38, sequence (Q9BV38 whole entry, looked up): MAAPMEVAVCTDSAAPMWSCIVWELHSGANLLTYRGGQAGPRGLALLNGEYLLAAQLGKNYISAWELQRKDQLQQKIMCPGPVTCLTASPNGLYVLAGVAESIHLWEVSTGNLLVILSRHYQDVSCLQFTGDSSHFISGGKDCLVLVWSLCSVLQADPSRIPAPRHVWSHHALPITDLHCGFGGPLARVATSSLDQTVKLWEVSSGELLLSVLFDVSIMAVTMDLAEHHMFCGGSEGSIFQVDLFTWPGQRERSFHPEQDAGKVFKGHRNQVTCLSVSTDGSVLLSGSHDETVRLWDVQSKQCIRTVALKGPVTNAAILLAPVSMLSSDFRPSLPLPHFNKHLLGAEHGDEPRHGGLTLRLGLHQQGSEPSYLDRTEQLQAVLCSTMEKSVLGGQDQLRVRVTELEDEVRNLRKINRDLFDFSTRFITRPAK
WASHC2C, A0A096LPC5, sequence (A0A096LPC5 whole entry, looked up): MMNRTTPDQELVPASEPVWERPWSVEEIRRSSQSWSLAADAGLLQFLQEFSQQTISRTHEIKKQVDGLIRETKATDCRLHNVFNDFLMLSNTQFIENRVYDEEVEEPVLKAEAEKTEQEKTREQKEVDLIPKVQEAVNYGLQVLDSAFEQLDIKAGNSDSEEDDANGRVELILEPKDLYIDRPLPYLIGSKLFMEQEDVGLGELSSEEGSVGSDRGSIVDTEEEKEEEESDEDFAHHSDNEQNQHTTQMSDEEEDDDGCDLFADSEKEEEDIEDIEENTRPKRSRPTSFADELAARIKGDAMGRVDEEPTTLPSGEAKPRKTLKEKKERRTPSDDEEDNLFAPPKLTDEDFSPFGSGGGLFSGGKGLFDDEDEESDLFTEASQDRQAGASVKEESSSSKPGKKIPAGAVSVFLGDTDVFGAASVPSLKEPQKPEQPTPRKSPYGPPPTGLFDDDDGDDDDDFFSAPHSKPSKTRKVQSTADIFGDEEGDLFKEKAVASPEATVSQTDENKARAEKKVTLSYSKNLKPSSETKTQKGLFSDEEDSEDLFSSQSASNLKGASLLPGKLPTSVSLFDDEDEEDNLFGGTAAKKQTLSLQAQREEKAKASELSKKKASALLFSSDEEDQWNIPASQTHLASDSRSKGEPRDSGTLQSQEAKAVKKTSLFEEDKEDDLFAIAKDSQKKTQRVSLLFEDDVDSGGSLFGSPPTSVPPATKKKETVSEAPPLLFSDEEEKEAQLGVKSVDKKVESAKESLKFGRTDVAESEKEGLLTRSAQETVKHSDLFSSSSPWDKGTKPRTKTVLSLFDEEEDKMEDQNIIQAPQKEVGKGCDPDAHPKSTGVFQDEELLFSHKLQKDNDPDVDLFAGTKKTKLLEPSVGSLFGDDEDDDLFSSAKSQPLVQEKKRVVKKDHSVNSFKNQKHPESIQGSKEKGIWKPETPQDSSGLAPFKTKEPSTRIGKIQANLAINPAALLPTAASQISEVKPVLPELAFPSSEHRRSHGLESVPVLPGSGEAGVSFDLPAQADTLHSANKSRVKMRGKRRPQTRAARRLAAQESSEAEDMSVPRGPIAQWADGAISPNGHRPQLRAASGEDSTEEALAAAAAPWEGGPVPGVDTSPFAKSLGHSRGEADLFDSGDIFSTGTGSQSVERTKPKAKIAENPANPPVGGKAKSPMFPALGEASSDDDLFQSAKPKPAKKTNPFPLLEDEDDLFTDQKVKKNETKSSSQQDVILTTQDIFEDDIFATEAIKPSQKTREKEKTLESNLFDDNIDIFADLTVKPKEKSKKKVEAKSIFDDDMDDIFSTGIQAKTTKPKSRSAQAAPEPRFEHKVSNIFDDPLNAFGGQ
UniProt Q12768, sequence (Q12768 whole entry, looked up): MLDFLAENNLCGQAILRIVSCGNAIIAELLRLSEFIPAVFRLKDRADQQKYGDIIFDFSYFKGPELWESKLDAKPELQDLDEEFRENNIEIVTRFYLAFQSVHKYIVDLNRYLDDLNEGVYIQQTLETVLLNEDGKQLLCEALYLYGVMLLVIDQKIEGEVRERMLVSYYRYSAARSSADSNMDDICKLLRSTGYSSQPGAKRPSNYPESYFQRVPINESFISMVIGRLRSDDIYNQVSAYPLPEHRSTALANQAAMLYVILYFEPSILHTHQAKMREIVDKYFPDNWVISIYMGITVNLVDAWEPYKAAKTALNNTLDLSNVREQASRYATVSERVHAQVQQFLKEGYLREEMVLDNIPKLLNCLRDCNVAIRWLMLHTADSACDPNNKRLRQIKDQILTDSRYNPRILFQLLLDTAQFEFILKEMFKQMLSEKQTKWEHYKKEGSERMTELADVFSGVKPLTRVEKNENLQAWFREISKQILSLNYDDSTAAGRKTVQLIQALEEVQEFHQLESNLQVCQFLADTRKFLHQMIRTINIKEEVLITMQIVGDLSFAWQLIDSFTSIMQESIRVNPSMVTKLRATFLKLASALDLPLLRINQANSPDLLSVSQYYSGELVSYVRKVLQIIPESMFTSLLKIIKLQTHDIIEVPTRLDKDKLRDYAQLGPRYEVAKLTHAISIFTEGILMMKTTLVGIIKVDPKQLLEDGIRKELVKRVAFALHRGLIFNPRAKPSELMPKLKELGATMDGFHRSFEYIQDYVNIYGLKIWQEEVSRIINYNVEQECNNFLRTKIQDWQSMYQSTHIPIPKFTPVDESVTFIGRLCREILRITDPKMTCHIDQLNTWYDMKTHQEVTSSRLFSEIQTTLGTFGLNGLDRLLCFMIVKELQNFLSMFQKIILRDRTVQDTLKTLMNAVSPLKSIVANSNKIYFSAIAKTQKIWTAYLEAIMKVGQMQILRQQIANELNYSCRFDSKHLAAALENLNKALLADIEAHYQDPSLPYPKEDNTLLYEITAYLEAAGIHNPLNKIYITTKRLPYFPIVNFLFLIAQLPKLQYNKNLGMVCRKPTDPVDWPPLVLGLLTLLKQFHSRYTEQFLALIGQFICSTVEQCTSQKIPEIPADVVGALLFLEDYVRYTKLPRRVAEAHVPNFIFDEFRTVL
UniProt Q7Z7N9, sequence (Q7Z7N9 whole entry, looked up): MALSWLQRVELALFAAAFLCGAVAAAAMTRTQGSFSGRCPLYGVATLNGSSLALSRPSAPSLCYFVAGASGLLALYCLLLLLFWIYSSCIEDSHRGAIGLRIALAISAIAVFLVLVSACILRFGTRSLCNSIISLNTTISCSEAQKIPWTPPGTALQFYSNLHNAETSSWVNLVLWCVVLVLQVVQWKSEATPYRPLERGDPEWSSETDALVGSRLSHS

| Target | log2 fold change [1] | log2 fold change [2] | log2 fold change [3] | log2 fold change [4] | log2 fold change [5] | log2 fold change [6] | log2 fold change [7] | log2 fold change [8] | log2 fold change [9] | log2 fold change [10] |
| --- | --- | --- | --- | --- | --- | --- | --- | --- | --- | --- |
| UGGT1 (UniProt Q9NYU2) | -0.027 | 0.016 | 0.007 | 0.007 | 0.018 | 0.014 | -0.012 | 0.019 | -0.015 | 0.005 |
| WASHC5 (UniProt Q12768) | 0.019 | 0.084 | -0.061 | -0.004 | 0.088 | -0.058 | 0.04 | 0.018 | 0.002 | 0.002 |
| WASHC2C, A0A096LPC5 | 0.095 | -0.224 | -0.016 | -0.006 | 0.204 | 0.113 | 0.111 | -0.071 | -0.069 | 0.08 |
| UHRF1BP1 (UniProt Q6BDS2) | -0.018 | -0.01 | 0.011 | 0.033 | 0.001 | 0.008 | -0.017 | -0.009 | -0.013 | 0.008 |
| TTC33 (UniProt Q6PID6) | 0.065 | -0.035 | 0.019 | 0.001 | 0.176 | -0.107 | -0.045 | -0.038 | – | – |
| TPP1 (UniProt O14773) | 0.013 | 0.009 | 0.059 | -0.015 | -0.007 | 0.024 | 0.034 | -0.014 | -0.012 | -0.017 |
| WDR43 (UniProt Q15061) | 0.001 | -0.003 | 0.008 | -0.001 | -0.028 | 0.015 | -0.008 | 0.017 | -0.013 | 0.042 |
| VPS50 (UniProt Q96JG6) | 0.008 | 0.094 | -0.003 | -0.017 | 0.088 | 0.025 | 0.023 | -0.019 | -0.022 | -0.021 |
| XRCC6 (UniProt P12956) | 0.025 | 0.103 | 0.093 | 0.011 | 0.065 | 0.031 | -0.023 | -0.036 | -0.043 | -0.025 |
| WDR18 (UniProt Q9BV38) | 0.058 | 0.039 | 0.024 | -0.015 | -0.111 | 0.031 | -0.045 | 0.011 | -0.035 | 0.065 |
| UXT isoform 2 (UniProt Q9UBK9) | 0.925 (active) | -0.263 | 0.078 | 0.113 | 0.061 | -0.044 | -0.053 | 0.012 | -0.036 | -0.086 |
| TMEM128 (UniProt Q5BJH2) | -0.048 | 0 | 0.06 | 0.034 | -0.437 | 0.067 | -0.081 | -0.238 | -0.182 | 0.084 |
| USP34 (UniProt Q70CQ2) | 0.065 | 0.074 | 0.026 | -0.02 | 0.145 | -0.013 | 0.027 | -0.043 | 0.015 | -0.086 |
| UBR2 (UniProt Q8IWV8) | 0.019 | 0.067 | -0.108 | 0.051 | 0.045 | 0.046 | -0.08 | -0.189 | 0.016 | 0.018 |
| XPO6 (UniProt Q96QU8) | 0.07 | 0.056 | -0.465 (active) | -0.055 | 0.093 | -0.15 | -0.01 | -0.008 | 0.087 | 0.02 |
| TMEM179B (UniProt Q7Z7N9) | 0.042 | -0.016 | 0.073 | 0.032 | -0.009 | 0.034 | -0.107 | -0.032 | -0.165 | -0.005 |
| VPS35L (UniProt Q7Z3J2) | 0.011 | -0.004 | -0.072 | 0.025 | 0.044 | 0.059 | 0.014 | 0.012 | -0.047 | 0.071 |
| VPS8 (UniProt Q8N3P4) | 0.005 | 0.036 | 0.017 | -0.024 | 0.016 | 0.031 | 0.041 | 0.012 | 0.026 | 0.027 |
| TRMT61A (UniProt Q96FX7) | -0.03 | -0.062 | -0.354 (active) | 0.087 | -0.059 | -0.07 | -0.017 | -0.046 | 0.054 | 0.054 |
| VWA8 (UniProt A3KMH1) | 0.077 | 0.037 | 0.017 | -0.036 | 0.108 | 0.008 | 0.017 | 0.069 | -0.009 | 0.042 |
| WDR4 (UniProt P57081) | 0.058 | 0.106 | 0.131 | -0.012 | -0.046 | 0.223 | 0.061 | 0.011 | 0.031 | 0.053 |
| TNFRSF8 (UniProt P28908) | 0.009 | 0.017 | -0.015 | 0.006 | -0.109 | 0.024 | -0.062 | -0.061 | -0.046 | 0.05 |
| TNPO1 (UniProt Q92973) | -0.032 | 0.08 | 0.038 | 0.011 | -0.006 | 0.016 | 0.008 | -0.027 | -0.001 | 0 |
| WAPL isoform 3 (UniProt Q7Z5K2) | 0.031 | 0.017 | 0.048 | -0.037 | 0.057 | 0.144 | 0.059 | -0.012 | -0.217 | -0.062 |
| UTP14A (UniProt Q9BVJ6) | -0.142 | -0.15 | -0.301 | 0.06 | -0.075 | -0.005 | -0.06 | -0.045 | 0.006 | -0.155 |
| UBA1 (UniProt P22314) | 0.1 | 0.166 | 0.074 | -0.024 | 0.114 | -0.004 | 0.065 | 0.023 | -0.034 | -0.175 |
| VDAC1 (UniProt C9JI87) | 0.277 | -0.05 | 0.095 | -0.01 | 0.13 | 0.124 | 0.091 | -0.04 | – | – |
| WDR47 (UniProt O94967) | 0.038 | 0.065 | -0.014 | -0.002 | -0.002 | 0.06 | 0.047 | 0 | 0.013 | 0.006 |
| UBLCP1 (UniProt Q8WVY7) | 0.03 | 0.089 | 0.024 | -0.022 | -0.029 | 0.005 | -0.019 | 0.038 | 0.035 | -0.262 (active) |
| WDHD1 (UniProt O75717) | 0.007 | 0.173 | 0.093 | -0.002 | 0.026 | 0.038 | -0.02 | -0.028 | -0.031 | -0.013 |
